Data: PubChem BioAssay (NCATS)
Inconclusive results are not listed. Active and inactive are the calls of the source. Unless noted, the call rests on the fitted dose curve; in most records, active means well fitted curve in either direction with a large enough effect (not every such curve was filed as active); inconclusive means small, poorly fitted or top-dose-only effect, or another doubt; inactive means flat fitted curve, though single readings scatter.

Assays:
[1] = target: Lysosomal acid glucosylceramidase (Homo sapiens) (UniProt P04062); assay: Glucocerebrosidase-p2 (AID 348; in the data active means potency below about 10 µM; further: potency means the concentration at half of the fitted maximal effect); details: purified GBA, blue fluorogenic substrate, 40 min
Lysosomal acid glucosylceramidase (Homo sapiens), sequence (P04062 whole entry, looked up): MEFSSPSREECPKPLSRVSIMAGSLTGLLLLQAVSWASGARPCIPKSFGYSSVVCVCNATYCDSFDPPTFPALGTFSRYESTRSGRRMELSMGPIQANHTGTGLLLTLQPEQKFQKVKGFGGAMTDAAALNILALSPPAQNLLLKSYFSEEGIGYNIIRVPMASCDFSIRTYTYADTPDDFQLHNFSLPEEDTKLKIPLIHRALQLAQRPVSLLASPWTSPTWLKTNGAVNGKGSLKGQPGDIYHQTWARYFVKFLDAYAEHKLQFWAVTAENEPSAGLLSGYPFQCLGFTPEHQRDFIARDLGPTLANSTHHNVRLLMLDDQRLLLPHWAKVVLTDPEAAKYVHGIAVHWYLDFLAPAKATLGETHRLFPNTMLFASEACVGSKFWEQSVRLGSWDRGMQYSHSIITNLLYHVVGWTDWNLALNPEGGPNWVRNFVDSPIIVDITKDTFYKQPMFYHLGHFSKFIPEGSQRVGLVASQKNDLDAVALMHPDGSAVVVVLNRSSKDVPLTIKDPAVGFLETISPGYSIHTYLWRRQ
Procedure, shortened: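 Normal human glucocerebrosidase (0.2 nM) with blue fluorogenic substrate (80 uM final) in citrate/phosphate pH 5.9 with 10mM sodium taurocholate, 0.01% tween-20; 40 min RT, NaOH/glycine stop; fluorescence Ex 365/Em 440; AC50 from a titration from 0.6 nM upwards.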

[2] = AP1 Signaling Pathway (AID 357); details: ME-180 AP-1-bla reporter, EGF-induced, beta-lactamase ratio, 5 h; at 7.69 µM (top of the series) unless noted;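 further: ME-180 reporter cells stimulated with EGF at its EC50 level; on the % scale 0 is the no-effect control and ±100 the full control effect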
Procedure, shortened: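 Beta-lactamase reporter under AP-1 response element, ME-180 background. Stimulus: EC50 EGF. Compound exposure 5 h, 37 °C. Detection: CCF4, 2.5 h RT, 460/530 nm. Values: AC50 from titration.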

[3] = Stat Signaling Pathway (AID 446); details: ME-180 (cervical carcinoma) SIE beta-lactamase reporter, IL-6 stimulated, 5 h; at 7.69 µM (top of the series) unless noted;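 further: ME-180 cervical cancer cells given 40 pM IL-6 alongside compound; SIE-controlled beta-lactamase reporter measured as 460/530 nm FRET emission ratio; on the % scale 0 is the no-effect control and ±100 the full control effect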
Procedure, shortened: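 Emission at 460 and 530 nm (excitation 405 nm) reports SIE-controlled beta-lactamase in ME-180 cells. Cells received compound with 40 pM IL-6 for 5 hrs at 37 C; data scaled between 300 pM IL-6 and 125 nM JAK-inhibitor controls.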

[4] = target: Glucocorticoid receptor (Homo sapiens) (UniProt P04150); assay: GR-EFC Redistribution (AID 451; calls by dose curve; further: potency means the concentration at half of the fitted maximal effect); details: CHO-K1 GR-EFC translocation, beta-gal luminescence, 2 h
Glucocorticoid receptor (Homo sapiens), sequence (P04150 whole entry, looked up, the tested form may be a part): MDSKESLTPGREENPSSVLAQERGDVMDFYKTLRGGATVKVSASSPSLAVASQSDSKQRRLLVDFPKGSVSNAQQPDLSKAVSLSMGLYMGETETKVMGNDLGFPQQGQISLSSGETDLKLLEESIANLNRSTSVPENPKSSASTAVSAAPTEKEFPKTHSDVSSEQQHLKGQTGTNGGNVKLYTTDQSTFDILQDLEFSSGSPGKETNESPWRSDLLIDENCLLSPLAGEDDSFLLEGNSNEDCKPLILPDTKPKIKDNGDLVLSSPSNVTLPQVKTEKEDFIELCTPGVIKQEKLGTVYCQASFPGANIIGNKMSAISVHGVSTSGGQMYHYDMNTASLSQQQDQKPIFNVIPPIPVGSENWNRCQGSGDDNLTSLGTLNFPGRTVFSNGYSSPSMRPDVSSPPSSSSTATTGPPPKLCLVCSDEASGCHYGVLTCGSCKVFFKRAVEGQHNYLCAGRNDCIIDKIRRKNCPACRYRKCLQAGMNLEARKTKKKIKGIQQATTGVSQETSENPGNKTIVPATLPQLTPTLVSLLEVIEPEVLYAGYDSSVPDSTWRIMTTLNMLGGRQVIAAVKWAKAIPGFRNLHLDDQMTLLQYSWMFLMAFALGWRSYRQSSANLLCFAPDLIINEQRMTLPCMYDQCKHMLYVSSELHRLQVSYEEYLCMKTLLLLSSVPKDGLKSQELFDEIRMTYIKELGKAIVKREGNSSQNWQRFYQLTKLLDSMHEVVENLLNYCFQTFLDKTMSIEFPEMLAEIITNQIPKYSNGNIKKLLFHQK
Procedure, shortened: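 CHO-K1 cells expressing nuclear EA and GR-ED fragments of b-gal; compounds titrated up to 46 uM final, 2 h at 37 C. GR nuclear translocation read as complemented b-gal luminescence after 1 h RT detection.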

[5] = target: Mitogen-activated protein kinase 10 (Mus musculus) (UniProt Q61831); assay: JNK3 AlphaScreen Assay (AID 530); details: JNK3 lysate, c-Jun phosphorylation; series mostly up to 57.1 µM;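 further: kinase came from lysate of stimulated human HepG2 cells; signal reports phosphorylation of biotinylated GST-cJun 1-79 at Ser73 with 10 µM ATP; on the % scale 0 is the no-effect control and ±100 the full control effect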
Procedure, shortened: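 Activity was read by AlphaScreen after JNK3-containing HepG2 lysate (cytokine pre-activated) phosphorylated biotinylated GST-cJun with 10 uM ATP at room temperature. Phospho-Ser73 cJun antibody with Protein-A acceptor beads provided detection.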

[6] = target: 3',5'-cyclic-AMP phosphodiesterase 4B (Homo sapiens) (UniProt Q07343); assay: qHTS Assay for Inhibitors of PDE-IV (AID 607; active means well fitted activation curve with a large enough effect in the main read-out, with a control signal flat, not every such curve was filed as active; further: % of control where 0% means no effect); details: HEK293 ACTOne CNG channel cells, membrane potential fluorescence; series mostly up to 22.9 µM
3',5'-cyclic-AMP phosphodiesterase 4B (Homo sapiens), sequence (Q07343 whole entry, looked up): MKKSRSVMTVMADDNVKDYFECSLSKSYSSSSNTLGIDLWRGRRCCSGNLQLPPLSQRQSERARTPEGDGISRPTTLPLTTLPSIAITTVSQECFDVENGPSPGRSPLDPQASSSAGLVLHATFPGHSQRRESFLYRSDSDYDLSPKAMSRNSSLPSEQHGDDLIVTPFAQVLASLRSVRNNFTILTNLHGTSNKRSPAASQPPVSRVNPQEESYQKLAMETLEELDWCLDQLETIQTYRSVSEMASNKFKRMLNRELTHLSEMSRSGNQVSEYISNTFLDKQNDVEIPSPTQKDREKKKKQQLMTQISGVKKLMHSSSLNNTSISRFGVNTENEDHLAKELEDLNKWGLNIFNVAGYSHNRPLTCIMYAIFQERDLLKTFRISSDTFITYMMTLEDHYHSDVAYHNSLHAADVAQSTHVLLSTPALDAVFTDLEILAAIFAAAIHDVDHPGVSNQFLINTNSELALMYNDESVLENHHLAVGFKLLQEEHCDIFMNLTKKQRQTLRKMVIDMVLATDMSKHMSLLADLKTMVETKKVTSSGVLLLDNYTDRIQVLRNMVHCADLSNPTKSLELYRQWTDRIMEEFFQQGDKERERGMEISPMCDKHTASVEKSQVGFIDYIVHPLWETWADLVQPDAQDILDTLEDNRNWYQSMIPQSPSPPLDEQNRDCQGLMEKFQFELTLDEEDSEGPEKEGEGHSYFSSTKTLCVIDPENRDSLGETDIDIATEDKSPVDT
Procedure, shortened: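 The readout is membrane depolarisation from a cAMP-sensing CNG channel, detected with a potential dye at ex 535/em 590. Cells were HEK293-derived (endogenous PDE-IV) at 1000 cells/well, titrated up to 22.9 uM final.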

[7] = qHTS Assay for Lipid Storage Modulators (AID 1519; calls by dose curve); details: Drosophila S3 cells, BODIPY lipid droplet/cell ratio, laser cytometry, cells loaded with oleic acid; for activity change, negative = inhibition: at 57.5 µM (top of the series)
Procedure, shortened: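 Cells seeded at 5,000 per well were treated with compounds over a concentration series and loaded with oleic acid (400 uM, as added). Lipid droplet fluorescence (488 nm excitation, 500-530 nm channel) was read by laser-scanning cytometry and normalized to 20 uM Triacsin C.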

[8] = Primary qHTS for small molecule stabilizers of the endoplasmic reticulum resident proteome: Secreted ER Calcium Modulated Protein (SERCaMP) assay (AID 1508630; active means well fitted inhibition curve with a large enough effect; further: on the % scale 0 is the no-effect control and ±100 the full control effect); details: SH-SY5Y GLuc-SERCaMP (Gaussia luciferase released on ER calcium loss) secretion, thapsigargin, luminescence; series mostly up to 38.4 µM
Procedure, shortened: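 The SH-SY5Y reporter protocol was run at 3 concentrations up to 38.3 uM (primary) or 11 concentrations (follow-up): 16 h compound, 100 nM thapsigargin for 4 h, then extracellular luciferase luminescence.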

[9] = NFAT Signaling Pathway (AID 444); details: Jurkat NFAT-bla M1, carbachol, beta-lactamase ratio, 5 h; at 7.69 µM (top of the series) unless noted
Procedure, shortened: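 Jurkat cells with NFAT-driven β-lactamase reporter and co-expressed M1 receptor, stimulated with carbachol (final 1 uM, ~EC50), compound titration, 5 h at 37 °C. CCF4 loaded 1 h at RT; 460/530 nm ratio gave %activity and AC50.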

[10] = target: Glucocorticoid receptor (Homo sapiens) (UniProt P04150); assay: GR-GFP Redistribution (AID 450;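 active means compounds whose dose series gives a full or clear partial fitted curve of increased nuclear translocation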; further: potency means the concentration at half of the fitted maximal effect); details: U2OS GR-GFP nuclear translocation, laser cytometry, 2 h
[11] = target: Cytochrome P450 2C9 (Homo sapiens) (UniProt P11712); assay: qHTS Assay for Inhibitors and Substrates of Cytochrome P450 2C9 (AID 883; active means well fitted inhibition curve with a large enough effect; further: on the % scale 0 is the no-effect control and ±100 the full control effect; nearly all actives have a fitted effect of over 60% in size); details: recombinant CYP2C9, luciferin-H luminescence, 60 min; series mostly up to 57.1 µM
Cytochrome P450 2C9 (Homo sapiens), sequence (P11712 whole entry, looked up): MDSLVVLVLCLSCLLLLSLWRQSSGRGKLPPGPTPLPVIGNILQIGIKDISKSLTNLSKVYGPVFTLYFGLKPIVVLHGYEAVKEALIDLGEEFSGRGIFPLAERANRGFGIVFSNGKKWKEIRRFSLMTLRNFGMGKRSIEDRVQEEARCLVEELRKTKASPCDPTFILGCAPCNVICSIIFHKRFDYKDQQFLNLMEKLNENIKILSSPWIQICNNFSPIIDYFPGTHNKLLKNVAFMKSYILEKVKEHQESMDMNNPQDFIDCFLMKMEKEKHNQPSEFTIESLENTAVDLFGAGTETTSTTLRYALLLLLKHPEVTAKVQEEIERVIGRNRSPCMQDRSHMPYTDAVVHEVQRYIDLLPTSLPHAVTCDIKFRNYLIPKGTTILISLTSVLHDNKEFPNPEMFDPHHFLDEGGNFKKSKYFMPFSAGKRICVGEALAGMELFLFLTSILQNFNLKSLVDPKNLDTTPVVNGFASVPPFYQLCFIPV
Procedure, shortened: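 Signal: luciferase luminescence reporting luciferin produced by CYP2C9. Conditions: 10nM enzyme, Luciferin-H 100uM at KM, 25mM KPO4, 37C, 60 min NADPH-driven reaction. Reference: 57uM sulphaphenazole as 100% inhibition.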

[12] = measured here: cell count channel max response
[13] = measured here: lipid channel max response

| Compound | Potency [1] | activity change, negative = inhibition [2] | activity, negative = inhibition [3] | Potency [4] | Potency [5] | Potency [6] | activity change, negative = inhibition [7] | max response [7, 12] [%] | max response [7, 13] [%] | outcome [8] | activity change, negative = inhibition [9] | Potency [10] | Potency [11] |
| --- | --- | --- | --- | --- | --- | --- | --- | --- | --- | --- | --- | --- | --- |
| N#Cc1ccc(CN2CCCC3(CCN(C(=O)c4csnn4)CC3)C2)cc1 | > 11.4 µM (inactive) | -6.06% (inactive) | 1.34% (inactive) | > 46 µM (inactive) | inactive | inactive | -0.464% (inactive) | -10.9 | -8.04 | inactive |  |  |  |
| N#Cc1ccc(CN2CCC3(CC2)CCN(C(=O)c2cccc(F)c2)CC3)cc1 | > 11.4 µM (inactive) | 3.84% (inactive) | 8.5% (inactive) | > 46 µM (inactive) | inactive | inactive | 1.66% (inactive) | 7.59 | 9.63 | inactive |  |  |  |
| Cn1cccc1C(=O)N1CCC2(CC1)CN(C(=O)Nc1cccc(C#N)c1)C2 | > 11.4 µM (inactive) | -22.3% (inactive) | -3.02% (inactive) | > 46 µM (inactive) | inactive | inactive | 4.61% (inactive) | 11.3 | 18.4 | inactive |  |  |  |
| Cn1cccc1C(=O)N1CCC2(CC1)CCN(c1ccncc1)CC2 | > 11.4 µM (inactive) | -0.611% (inactive) | 6.85% (inactive) | > 46 µM (inactive) | inactive | inactive | 1.02% (inactive) | -0.0216 | 2.95 | inactive |  |  |  |
| COc1ccccc1CN1CC[C@@]2(CCCN(C(=O)c3ccncc3)C2)C1 | > 11.4 µM (inactive) | -11.5% (inactive) | 0.423% (inactive) |  | inactive | inactive | 3.67% (inactive) | 8.53 | 14.1 | inactive | 3.54% (inactive) |  |  |
| COc1ccc(C(=O)N2CCC3(CCN(Cc4ccccc4)CC3)CC2)cc1 | > 11.4 µM (inactive) | -0.685% (inactive) | 0.0273% (inactive) | > 46 µM (inactive) | inactive | inactive | 0.635% (inactive) | -0.0682 | 7.94 | inactive |  |  |  |
| O=C(c1cc(C(F)(F)F)cc(C(F)(F)F)c1)N1CCC2(CCCN(c3ccccc3)C2)CC1 | > 11.4 µM (inactive) | 22.8% (inactive) | 2.12% (inactive) | > 46 µM (inactive) | inactive | inactive | -18.4% (inactive) | 1.58 | -14.9 | inactive |  |  |  |
| COCC(=O)N1CCC2(CC1)CCN(c1ccncc1)CC2 | > 11.4 µM (inactive) | 7.44% (inactive) | 16.3% (inactive) | > 46 µM (inactive) | inactive | inactive | -1.56% (inactive) | -6.96 | -10.2 | inactive |  |  |  |
| COCC(=O)N1CCC2(CCN(Cc3ccccc3)CC2)CC1 | > 11.4 µM (inactive) | -10.9% (inactive) | -3.84% (inactive) | > 46 µM (inactive) | inactive | inactive | 1.52% (inactive) | 2.79 | 9.37 | inactive |  |  |  |
| COc1ccc(Oc2ncc3nc(-c4cn(C)c5ccccc45)c(=O)n(CCC#N)c3n2)cc1 | > 11.4 µM (inactive) | -1.79% (inactive) |  | > 46 µM (inactive) | inactive | inactive | -4.32% (inactive) | 27.8 | 26.1 | inactive | -2.24% (inactive) | > 9.22 µM (inactive) | inactive |
| COCC(=O)N1CCC2(CC1)CN(c1cccc(-c3ccccc3)c1)C2 | > 11.4 µM (inactive) | -29.8% (inactive) |  | > 46 µM (inactive) | inactive | inactive | 3.02% (inactive) | -3.81 | 0.928 | inactive | 19.3% (inactive) |  |  |
| COc1ccccc1CN1CC2(CCN(C(=O)c3cc(C(F)(F)F)cc(C(F)(F)F)c3)CC2)C1 | > 11.4 µM (inactive) | 1.43% (inactive) | 3.93% (inactive) | > 46 µM (inactive) | inactive |  | -1.27% (inactive) | 11.2 | 10.9 | inactive |  |  |  |
| O=C(c1cnccn1)N1CCC2(CC1)CN(c1ncccn1)C2 | > 11.4 µM (inactive) | -12.2% (inactive) | 21.6% (inactive) | > 46 µM (inactive) | inactive | inactive | 6.01% (inactive) | 6.2 | 15.3 | inactive |  |  |  |
| CC(C)CN1CC2(CCN(C(=O)c3csnn3)CC2)C1 | > 11.4 µM (inactive) | -4.73% (inactive) | 4.77% (inactive) | > 46 µM (inactive) | inactive | inactive | -0.802% (inactive) | -2.36 | -0.0505 | inactive |  |  |  |
| COc1ccc(C(=O)N2CCC3(CCCN(Cc4ccc(C#N)cc4)C3)CC2)cc1 | > 11.4 µM (inactive) | 16.7% (inactive) | 2.1% (inactive) | > 46 µM (inactive) | inactive | inactive | -2.89% (inactive) | -1.58 | -2.86 | inactive |  |  |  |
| O=C(c1ccncc1)N1CCC2(CCCN(c3ccncc3)C2)CC1 | > 11.4 µM (inactive) | -3.65% (inactive) | -4.53% (inactive) | > 46 µM (inactive) | inactive | inactive | 0.736% (inactive) | -10.7 | -8.67 | inactive |  |  |  |
